Measurements published in PubChem BioAssay (NCATS).
Results filed as inconclusive are left out. Activity calls are given as the source filed them. Unless noted, the call rests on the fitted dose curve.

Columns and labels:
[1] = Primary qHTS for inhibitors of SARS-S pseudo-typed particle cell entry (AID 1479145); further: nearly all actives have a fitted effect of over 45% in size; further: potency means the concentration at half of the fitted maximal effect
[2] = Primary qHTS for Huh7 cytotoxicity: counterscreen for inhibitors of MERS-S pseudotyped particle cell entry (AID 1479147)
[3] = Primary qHTS for inhibitors of MERS-S pseudo-typed particle cell entry (AID 1479149); further: nearly all actives have a fitted effect of over 60% in size
[4] = Primary qHTS for Vero E6 cytotoxicity: counterscreen for inhibitors of SARS-S pseudo-typed particle cell entry (AID 1479150); further: potency means the concentration at half of the fitted maximal effect
[5] = Primary qHTS for inhibitors of La Crosse Virus (LACV) - induced cell death in SH-SY5Y cells (AID 1508616; active means well fitted inhibition curve with a large enough effect;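 further: top concentration of the series differs between compounds; higher means more rescue of cells from virus-induced death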)
In short: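 SH-SY5Y cells (6000/well) plated 24 h, then given compounds by pin transfer and LACV at 0.01 MOI for 6 days at 37C. Viability measured by ATPLite luminescence, normalized to infected DMSO and uninfected DMSO.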

[6] = Counterscreen qHTS for small molecule stabilizers of the endoplasmic reticulum resident proteome: GLuc-NoTag assay (AID 1508627; active means well fitted inhibition curve with a large enough effect;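 further: SH-SY5Y cells given compound then 100 nM thapsigargin to empty ER calcium; series mostly up to about 76 µM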)
In short: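 SH-SY5Y cells stably expressing constitutively secreted GLuc (no SERCaMP tag) were pre-incubated 5 h, treated with compound for 19 h, then 100 nM thapsigargin for 4 h at 37C; medium GLuc read by coelenterazine luminescence.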

[7] = Confirmatory qHTS for small molecule stabilizers of the endoplasmic reticulum resident proteome: Secreted ER Calcium Modulated Protein (SERCaMP) assay (AID 1508628; active means well fitted inhibition curve with a large enough effect; further: series mostly up to about 76 µM; nearly all actives have a fitted effect of over 40% in size)
In short: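 SH-SY5Y cells stably expressing GLuc-SERCaMP, treated 16 h with compound (primary 1.53, 7.67, 38.3 uM; confirmation 11 concentrations, up to 76.6 uM), then 100 nM thapsigargin for 4 h. Secreted Gaussia luciferase in medium read by coelenterazine luminescence.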

Measured: Potency

Cn1c(=O)c2[nH]c(Br)nc2n(C)c1=O
inactive: [1] | [2] | [3] | [4]

CC(O)(P(=O)(O)O)P(=O)(O)O
inactive: [1] | [2] | [3] | [4]

NC(=O)c1ccccc1O
inactive: [1] | [2] | [3] | [4]

COc1nccnc1NS(=O)(=O)c1ccc(N)cc1
inactive: [1] | [2] | [3] | [4]

CCOC(=O)C1=C(C)NC(C)=C(C(=O)OC)C1c1cccc([N+](=O)[O-])c1 (stereo unspecified)
inactive: [1] | [2] | [3] | [4]

O=c1oc2ccccc2c(O)c1Cc1c(O)c2ccccc2oc1=O
inactive: all assays above

CO[C@@]1(NC(=O)CSC[C@@H](N)C(=O)O)C(=O)N2C(C(=O)O)=C(CSc3nnnn3C)CS[C@@H]21
inactive: [1] | [2] | [3] | [4]

Nc1ccc(C(=O)Oc2ccccc2)c(O)c1
inactive: [1] | [2] | [3] | [4]

CC(=O)Nc1c(I)cc(I)c(C(=O)O)c1I
inactive: [1] | [2] | [4]

CCCc1c2oc(C(=O)O)cc(=O)c2cc2c(=O)cc(C(=O)O)n(CC)c12
inactive: [1] | [2] | [3] | [4]

CO[C@@]1(NC(=O)C(C(=O)O)c2ccc(O)cc2)C(=O)N2C(C(=O)O)=C(CSc3nnnn3C)CO[C@@H]21 (stereo partly specified)
inactive: [1] | [2] | [4]

NC(N)=NC(=O)Cc1c(Cl)cccc1Cl
inactive: [1] | [2] | [4]

O=C(O)CCCCC1CCSS1 (stereo unspecified)
inactive: [1] | [3] | [4]

Cc1cc(OI)c(C(C)C)cc1-c1cc(C(C)C)c(OI)cc1C
inactive: [1] | [2] | [4]

COCCOC(=O)C1=C(C)NC(C)=C(C(=O)OC(C)C)C1c1cccc([N+](=O)[O-])c1 (stereo unspecified)
inactive: [1] | [2] | [4]

CC(C(=O)O)c1cccc(Oc2ccccc2)c1 (stereo unspecified)
inactive: [1] | [2] | [4]

O=c1c(-c2ccc(O)cc2)coc2cc(O)cc(O)c12
inactive: [2] | [3] | [4]

COc1cc(NS(C)(=O)=O)ccc1Nc1c2ccccc2nc2ccccc12
active: [1] 0.794 µM | [4] 25.1 µM

CC(C)[C@H]1C(=O)N2CCC[C@H]2[C@]2(O)O[C@](NC(=O)[C@@H]3C[C@@H]4c5cccc6[nH]cc(c56)C[C@H]4N(C)C3)(C(C)C)C(=O)N12
inactive: [1] | [2] | [4]

O=c1c(C2CC(c3ccc(-c4ccc(Br)cc4)cc3)Cc3ccccc32)c(O)sc2ccccc12 (stereo unspecified)
inactive: [2] | [5]
active: [1] 25.1 µM

C[C@H](NC(CCc1ccccc1)C(=O)O)C(=O)N1CCC[C@H]1C(=O)O (stereo partly specified)
inactive: [1] | [2] | [4]

c1ccc2sc(SN3CCOCC3)nc2c1
inactive: [1] | [3] | [4]

NCC[C@H](O)C(=O)N[C@@H]1C[C@H](N)[C@@H](O[C@H]2O[C@H](CN)[C@@H](O)[C@H](O)[C@@H]2O)[C@H](O)[C@@H]1O[C@H]1O[C@H](CO)[C@@H](O)[C@H](N)[C@@H]1O
inactive: [2] inactive [at 0.573 µM] | [3] inactive [at 0.573 µM]

CN1C[C@@H]2C[C@H]1CN2c1cc2c(cc1F)c(=O)c(C(=O)O)cn2C1CC1
inactive: [1] | [2] | [4]

O=C(NCC(O)CO)c1c(I)c(C(=O)NCC(O)CO)c(I)c(N(CCO)C(=O)CO)c1I (stereo unspecified)
inactive: [2] | [3] | [4]

CCCCCN(CCCOC)C(=O)C(CCC(=O)O)NC(=O)c1ccc(Cl)c(Cl)c1 (stereo unspecified)
inactive: [2] | [3] | [4]

CCCCN(CCCC)CCCOC(=O)c1ccc(N)cc1
inactive: [1] | [3] | [4]

CC(C(=O)O)c1ccc2c(c1)CC(=O)c1ccccc1S2 (stereo unspecified)
inactive: [1] | [2] | [4]

CC(C)[C@H](N)C(=O)OCC(CO)OCn1cnc2c(=O)[nH]c(N)nc21 (stereo partly specified)
inactive: [2] | [3] | [4]

CCCNC(C)C(=O)Nc1c(C)csc1C(=O)OC (stereo unspecified)
inactive: [2] | [3] | [4]

CC1(C)S[C@@H]2[C@H](NC(=O)C(c3ccccc3)S(=O)(=O)O)C(=O)N2[C@H]1C(=O)O (stereo partly specified)
inactive: [2] | [3] | [4]

O=C(CCBr)N1CCN(C(=O)CCBr)CC1
inactive: [2] | [3] | [4]

NC[C@H]1O[C@H](O[C@H]2[C@H](O)[C@@H](O[C@H]3O[C@H](CO)[C@@H](O)[C@H](N)[C@H]3O)[C@H](N)C[C@@H]2N)[C@H](O)[C@@H](O)[C@@H]1O
inactive: [2] inactive [at 5.34 µM] | [3] inactive [at 5.34 µM] | [4] inactive [at 5.34 µM]

Nc1ncnc2nc[nH]c12
inactive: [1] | [2] | [4]

CCCCC(CC)CN1CN(CC(CC)CCCC)CC(C)(N)C1 (stereo unspecified)
inactive: [2] | [3] | [4]

Cc1ccc(-c2ncc(Cl)cc2-c2ccc(S(C)(=O)=O)cc2)cn1
inactive: [2] | [3] | [4]

CN1CCN2c3ncccc3Cc3ccccc3C2C1 (stereo unspecified)
inactive: [2] | [3] | [4]
